The values below come from PubChem BioAssay AID864 (The Scripps Research Institute Molecular Screening Center, 2007).

The assay concerns the target Galanin receptor type 2 (Homo sapiens) (UniProt O43603). Briefly: activators of human galanin receptor 2 – cell-based, confirmation (AID 864).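 Note: 0% = buffer-only vehicle wells and 100% = full reference agonist response.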 To be noted: GALR2-expressing cells, agonist activation; at 5.6 µM; active compounds read high.

The other results are listed elsewhere or left out. Values without a mark were called inactive. Cut-off read from the data, not from the text of the source: active = activation above about 8.4%; inactive = the rest.

Galanin receptor type 2 (Homo sapiens), sequence (O43603 whole entry, looked up): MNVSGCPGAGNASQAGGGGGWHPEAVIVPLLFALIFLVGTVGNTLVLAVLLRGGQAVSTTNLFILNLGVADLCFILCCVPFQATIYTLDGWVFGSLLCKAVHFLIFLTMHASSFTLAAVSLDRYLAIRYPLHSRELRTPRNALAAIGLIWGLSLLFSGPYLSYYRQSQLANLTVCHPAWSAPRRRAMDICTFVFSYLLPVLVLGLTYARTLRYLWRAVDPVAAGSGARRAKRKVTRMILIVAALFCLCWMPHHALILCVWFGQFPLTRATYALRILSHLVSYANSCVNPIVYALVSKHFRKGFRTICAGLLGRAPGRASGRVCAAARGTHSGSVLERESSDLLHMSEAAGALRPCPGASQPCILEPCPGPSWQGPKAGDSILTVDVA

With `Cc1cccc(N2C(=O)NC(=O)/C(=C\c3cnn(-c4ccccc4)c3)C2=O)c1`, the activation is -0.18%.
